Among the test systems are DU-145 prostate; K-562 leukemia; MALME-3M melanoma; MDA-MB-231 breast; RXF 393 renal; SF-268 CNS; SF-295 CNS; SF-539 CNS; UACC-257 melanoma; M14 melanoma; HCT-15 colon; HT29 colon; SNB-75 CNS; SNB-19 CNS; U251 CNS; PC-3 prostate; SK-MEL-5 melanoma; UACC-62 melanoma; LOX IMVI melanoma; SK-MEL-28 melanoma.
Test in all cases: NCI-60 one-dose screen, 48 h (100 = growth as untreated, 0 = no growth, -100 = all killed)
Common to all, as to conditions: 10 µM unless noted

This is an account of results in PubChem BioAssay (NCI).

About 83,000 compounds went through this panel and 20% of them were active in at least one assay; those are over-represented in the sample as a whole.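 How to read the values: 0–100, growth inhibition (40 = 60% inhibited); 0, no net growth; -100 to 0, cell death (-40 = 40% of starting cells died; -100 = all dead).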 Values without a mark were called inactive. The source made the active and inactive calls. Rule for the calls: active = growth percent below 10; inactive = the rest.

For the compound `Cn1cc(-c2ccc(-c3cn(C)c4ccc(Cl)cc34)[nH]2)c2cc(Cl)ccc21`, the growth in the assay with DU-145 prostate is 32%; in the assay on K-562 leukemia, -29.8% (active); with MALME-3M melanoma, -59.1% (active); with MDA-MB-231 breast, -48.5% (active); in the assay on RXF 393 renal it was -51.3% (active); in the assay on SF-268 CNS, -67.2% (active). In addition, the growth is -15.1% (active) in the assay on SF-295 CNS; -56.1% (active) in the assay on SF-539 CNS; -34.7% (active) in the assay with UACC-257 melanoma; -75.2% (active) in the assay on M14 melanoma; -66.3% (active) in the assay with HCT-15 colon; 21.9% with HT29 colon. The growth in the assay on SNB-75 CNS is -59.9% (active); in the assay with SNB-19 CNS, -68.5% (active); in the assay on U251 CNS, -100% (active); in the assay on PC-3 prostate, -56.5% (active); in the assay with SK-MEL-5 melanoma, -98.6% (active); with UACC-62 melanoma it was -82.3% (active). The growth in the assay with LOX IMVI melanoma is -95.2% (active); in the assay on SK-MEL-28 melanoma it was -52.9% (active).
Turning to `CCOC(=O)c1c(C)c2c(n1Cc1ccccc1)CSCC2=O`, the growth in the assay with DU-145 prostate was 30.8% [100 µM]; in the assay on K-562 leukemia it was 18.6% [100 µM]; in the assay on MALME-3M melanoma, -16.3% [100 µM] (active); in the assay with MDA-MB-231 breast it was -2.2% [100 µM] (active); in the assay with RXF 393 renal, 17.1% [100 µM]; with SF-268 CNS it was 21.4% [100 µM]. The growth with SF-295 CNS was 3.06% [100 µM] (active); in the assay with SF-539 CNS, -23.7% [100 µM] (active); in the assay on UACC-257 melanoma, 21.9% [100 µM]; in the assay with M14 melanoma it was -16% [100 µM] (active); in the assay with HCT-15 colon, 11.7% [100 µM]; in the assay with HT29 colon it was 7.91% [100 µM] (active). In addition, the growth in the assay on SNB-75 CNS is -13.9% [100 µM] (active); in the assay on SNB-19 CNS it was 13.8% [100 µM]; in the assay with U251 CNS, 17.5% [100 µM]; with PC-3 prostate it was 7.17% [100 µM] (active); with SK-MEL-5 melanoma, -86.5% [100 µM] (active); in the assay on UACC-62 melanoma, -35.4% [100 µM] (active). The growth in the assay with LOX IMVI melanoma was -24.4% [100 µM] (active); with SK-MEL-28 melanoma, 27.8% [100 µM].
For `C=C1C(=O)O[C@H]2[C@H]1CC/C(Cn1cc(CCC)nn1)=C\CC[C@@]1(C)O[C@@H]21`, the growth was 28.7% in the assay on DU-145 prostate; 4.94% (active) with K-562 leukemia; 4.68% (active) with MALME-3M melanoma; 12.2% in the assay on MDA-MB-231 breast; -70.2% (active) with RXF 393 renal; 67.9% with SF-268 CNS. Besides, the growth is 71.6% in the assay on SF-295 CNS; -25% (active) with SF-539 CNS; 19.1% in the assay with UACC-257 melanoma; 12.1% in the assay on M14 melanoma; -1.47% (active) with HCT-15 colon; -9.05% (active) in the assay on HT29 colon. The growth was 75.8% with SNB-75 CNS; 73.3% with SNB-19 CNS; 73.7% in the assay with U251 CNS; 64.4% in the assay with PC-3 prostate; 53.1% in the assay with SK-MEL-5 melanoma; 4.67% (active) in the assay with UACC-62 melanoma. For the same compound, the growth in the assay with LOX IMVI melanoma is -29.3% (active); in the assay on SK-MEL-28 melanoma, 7.96% (active).
As for `N=C(N)c1ccc(-c2ccc(-c3ccccc3)s2)cc1`, the growth with DU-145 prostate is 29.5%; in the assay with K-562 leukemia, 1.35% (active); with MALME-3M melanoma, 97.2%; in the assay with MDA-MB-231 breast, 10.3%; in the assay with RXF 393 renal, 78.7%; with SF-268 CNS, 76.4%. For the same compound, the growth in the assay with SF-295 CNS was 40.6%; with SF-539 CNS it was 78.5%; with UACC-257 melanoma, 103%; in the assay on M14 melanoma it was 81.1%; in the assay with HCT-15 colon, -28.3% (active); with HT29 colon it was -5% (active). Besides, the growth in the assay on SNB-75 CNS is 108%; in the assay on SNB-19 CNS, 50.1%; with U251 CNS, 9.73% (active); with PC-3 prostate, 51.3%; with SK-MEL-5 melanoma it was 95.5%; in the assay with UACC-62 melanoma it was 94.9%. In addition, the growth was -70.2% (active) with LOX IMVI melanoma and 113% with SK-MEL-28 melanoma.
In the case of `O=[N+]([O-])c1ccc(-c2cn3nc(-c4c[nH]c5ccccc45)sc3n2)cc1`, the growth in the assay with DU-145 prostate was 110%; with K-562 leukemia, 84.1%; in the assay on MALME-3M melanoma it was 89.5%; in the assay on MDA-MB-231 breast it was 94%; in the assay with RXF 393 renal, 108%; in the assay on SF-268 CNS, 108%. Besides, the growth in the assay with SF-295 CNS is 102%; in the assay with SF-539 CNS, 105%; with UACC-257 melanoma, 95.3%; in the assay with M14 melanoma, 97%; in the assay with HCT-15 colon it was 86%; in the assay with HT29 colon it was 95.3%. For the same compound, the growth in the assay with SNB-75 CNS was 96.4%; with SNB-19 CNS it was 93.4%; with U251 CNS, 96.9%; in the assay with PC-3 prostate, 93.7%; with SK-MEL-5 melanoma it was 91.2%; in the assay with UACC-62 melanoma, 84.2%. The figures for the growth in the assay on LOX IMVI melanoma and in the assay on SK-MEL-28 melanoma were 94.7% and 111%, respectively.
As to `O=C1/C(=C/c2ccccn2)NC(=S)N1c1ccccc1Cl`, the growth with DU-145 prostate was 54.1%; in the assay on K-562 leukemia it was 39.7%; with MALME-3M melanoma, 67.7%; with MDA-MB-231 breast, 36.4%; in the assay with RXF 393 renal, -7.86% (active); in the assay with SF-268 CNS it was 83.5%. The growth in the assay on SF-295 CNS was 55.9%; in the assay on SF-539 CNS, 67.3%; with UACC-257 melanoma, 74.5%; with M14 melanoma, 42.3%; in the assay on HCT-15 colon it was 38.2%; in the assay on HT29 colon, 71.1%. Moreover, the growth in the assay on SNB-75 CNS was 82%; in the assay with SNB-19 CNS, 58.6%; in the assay on U251 CNS, 34.6%; in the assay on PC-3 prostate, 52.2%; in the assay on SK-MEL-5 melanoma, 57.9%; in the assay on UACC-62 melanoma, 66.7%. Besides, the values for the growth in the assay with LOX IMVI melanoma and in the assay with SK-MEL-28 melanoma were 12.1% and 74%, respectively.
Turning to `O=C(O)c1ccc(-c2ccc(/C=N/Nc3nc(Nc4ccccc4)nc(N4CCCCC4)n3)o2)cc1`, the growth was 66.7% in the assay on DU-145 prostate; 67.5% with K-562 leukemia; 59% in the assay on MALME-3M melanoma; 96.5% in the assay with MDA-MB-231 breast; 65.4% in the assay with RXF 393 renal; 71.7% with SF-268 CNS. The growth in the assay on SF-295 CNS is -21.9% (active); with SF-539 CNS, 75.2%; in the assay on UACC-257 melanoma, 93.9%; in the assay with M14 melanoma, 83.1%; in the assay on HCT-15 colon, 55.3%; with HT29 colon, 63.4%. In addition, the growth in the assay with SNB-75 CNS is 65.7%; in the assay on SNB-19 CNS, 61%; in the assay on U251 CNS, 43.2%; in the assay on PC-3 prostate, 65.6%; in the assay with SK-MEL-5 melanoma it was 71.5%; in the assay on UACC-62 melanoma it was 67.6%. In addition, the figures for the growth with LOX IMVI melanoma and in the assay on SK-MEL-28 melanoma were 68.6% and 78.9%, respectively.
As to `CCOC(=O)C1=C(C)/C(=C\c2[nH]c(C)c(C(=O)OCC)c2C)N=C1C`, the growth was 96.2% in the assay with DU-145 prostate; 106% with K-562 leukemia; 94.6% in the assay on MALME-3M melanoma; 82.8% in the assay with MDA-MB-231 breast; 101% in the assay on RXF 393 renal; 79.1% in the assay with SF-268 CNS. The growth in the assay with SF-295 CNS was 96.9%; in the assay with SF-539 CNS, 101%; in the assay on UACC-257 melanoma, 88.9%; in the assay with M14 melanoma, 95.9%; in the assay on HCT-15 colon, 91.4%; in the assay with HT29 colon it was 76.7%. Further, the growth in the assay with SNB-75 CNS is 89.1%; with SNB-19 CNS it was 89.7%; with U251 CNS it was 74.1%; with PC-3 prostate, 84.6%; in the assay on SK-MEL-5 melanoma, 97.4%; in the assay on UACC-62 melanoma, 90.9%. For the same compound, the values for the growth in the assay on LOX IMVI melanoma and with SK-MEL-28 melanoma were 1.05% (active) and 88.3%, respectively.
